Results published in PubChem BioAssay (Tox21).
Several values for one entry are separate records, joined by “and”; a condition that tells them apart may be missing. Equal values may be shown once. Inconclusive results are not listed. Activity calls are given as the source filed them. Unless noted, calls follow the shape of the dose curve; as a rule, active = well fitted curve in the direction sought with a large enough effect in the repeat runs; inconclusive = weak or mixed curves; inactive = no such curve, though single readings can be large; an effect the other way counts as inactive or inconclusive.

Key:
[1] = qHTS RealTime-Glo MT Cell Viability Assay in HepG2 cells - 16 hour (AID 1224885); also: nearly all actives have a fitted effect of over 50% in size
Outline: (§1)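 Real-time, nonlytic viability: 600 HepG2 cells/well mixed with NanoLuc enzyme plus prosubstrate; 5 h settle, compound (DMSO) added by pintool; luminescence monitored over 40 h at 37 C.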

[2] = qHTS RealTime-Glo MT Cell Viability Assay in HEK293 cells - 24 hour (AID 1224886); also: top concentration of the series differs between compounds; nearly all actives have a fitted effect of over 50% in size
Outline: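 Cells + reagent dispensed (600 cells/well, HEK293) → 5 h at 37 C/5% CO2 → 23 nL compound in DMSO pinned → 40 h at 37 C → luminescence read at 0, 8, 16, 24, 32, 40 h.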

[3] = qHTS RealTime-Glo MT Cell Viability Assay in HEK293 cells - 8 hour (AID 1224887); also: top concentration of the series differs between compounds; nearly all actives have a fitted effect of over 50% in size
Outline: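 Luminescence, which tracks viable cell number through reduction of the prosubstrate to a NanoLuc substrate, was read over continuous 37 C culture. Cells (600/well) were premixed with reagent and rested 5 h before 23 nL of compound in DMSO was pinned.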

[4] = A CellTox Green Cytotoxicity Assay to monitor cytotoxicity in HEK293 cells - 16 hour (AID 1224888); also: nearly all actives have a fitted effect of over 35% in size
Outline: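 Fluorescence from a DNA-binding dye excluded by viable cells was measured repeatedly in the same HEK293 wells (600 cells/well) during continuous compound exposure at 37 C. Each assay gives one read point: 0, 8, 16, 24, 32 or 40 h.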

[5] = qHTS RealTime-Glo MT Cell Viability Assay in HepG2 cells - 0 hour (AID 1224889); also: nearly all actives have a fitted effect of over 50% in size
Outline: as §1

[6] = A CellTox Green Cytotoxicity Assay to monitor cytotoxicity in HepG2 cells - 8 hour (AID 1224890); also: nearly all actives have a fitted effect of over 45% in size
Outline: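 Real-time cytotoxicity: fluorescence of a cell-impermeant cyanine dye binding DNA of dead HepG2 cells, measured repeatedly (0–40 h) during compound exposure at 37 C. Cells seeded 600/well with reagent, dosed after 5 h.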

[7] = qHTS assay to identify small molecule antagonists of the estrogen receptor alpha (ER-alpha) signaling pathway using the BG1 cell line in the presence of 0.1 nM 17-beta-estradiol - cell viability counter screen (AID 1259241); also: nearly all actives have a fitted effect of over 40% in size
Outline: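 VM7Luc4E2 cells (endogenous ER-alpha, 4×ERE-luciferase), hormone-starved 5 days in charcoal-stripped FBS, were treated with compounds plus 0.1 nM 17beta-estradiol for 22 hr at 37C; viability read in same wells as CellTiter-Fluor live-cell protease fluorescence.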

[8] = qHTS assay to identify small molecule antagonists of the androgen receptor (AR) signaling pathway using the MDA cell line in the presence of 0.5 nM R1881 - cell viability counter screen (AID 1259242); also: nearly all actives have a fitted effect of over 45% in size
Outline: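 Live-cell protease activity was measured by CellTiter-Fluor fluorescence after 30 min. Before that, MDA-kb2 MMTV-luciferase cells had 16 hr at 37C without CO2, exposed to test compounds and 0.5 nM R1881 final.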

[9] = target: Estrogen receptor (Homo sapiens) (UniProt P03372); experiment: qHTS assay to identify small molecule antagonists of the estrogen receptor alpha (ER-alpha) signaling pathway using the BG1 cell line in the presence of 0.1 nM 17-beta-estradiol (AID 1259244); also: nearly all actives have a fitted effect of over 50% in size
Estrogen receptor (Homo sapiens), sequence (P03372 whole entry, looked up): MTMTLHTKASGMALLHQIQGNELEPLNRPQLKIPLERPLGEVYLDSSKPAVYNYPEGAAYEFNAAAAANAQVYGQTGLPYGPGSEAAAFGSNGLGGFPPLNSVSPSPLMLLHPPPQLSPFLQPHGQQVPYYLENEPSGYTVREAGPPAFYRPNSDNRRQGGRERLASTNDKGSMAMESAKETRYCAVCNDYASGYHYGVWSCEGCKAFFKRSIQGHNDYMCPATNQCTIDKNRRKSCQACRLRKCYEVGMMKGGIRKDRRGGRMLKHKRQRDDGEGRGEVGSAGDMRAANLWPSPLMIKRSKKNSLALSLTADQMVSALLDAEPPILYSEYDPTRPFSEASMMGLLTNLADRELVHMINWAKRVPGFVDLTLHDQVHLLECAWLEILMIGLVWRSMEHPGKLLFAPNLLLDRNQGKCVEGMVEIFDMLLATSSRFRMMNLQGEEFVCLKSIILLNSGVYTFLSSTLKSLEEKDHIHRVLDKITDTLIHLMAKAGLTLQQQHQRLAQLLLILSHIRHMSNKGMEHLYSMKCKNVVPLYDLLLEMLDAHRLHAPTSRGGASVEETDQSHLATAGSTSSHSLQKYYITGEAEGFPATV
Outline: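 Luciferase luminescence (ONE-Glo, 30 min at room temperature) was read after 22 hr at 37C exposure to compounds plus 17beta-estradiol at 0.1 nM final. Cells were VM7Luc4E2 with endogenous ER-alpha and an ERE-driven luciferase, pre-cultured 5 days in hormone-depleted medium.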

[10] = qHTS assay to identify small molecule phospholipidosis (PLD) inducers (AID 1259344; active = well fitted curve in the direction sought with a large enough effect; an effect the other way counts as inactive or inconclusive)
Outline: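 Image-based: LipidTOX Red pit count/intensity per well and per cell; HepG2, 24 h compound at 37 C, PFA fixation, Hoechst counterstain.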

[11] = qHTS assay to identify small molecule HDAC inhibitors (AID 1259364); also: nearly all actives have a fitted effect of over 45% in size; also: potency is read from the fitted curve at half-maximal effect
Outline: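 Luminescence read after 30 min room-temperature HDAC-Glo incubation measures cellular class I/II HDAC activity. Compounds were applied for 2 hr at 37 C to HCT-116 wild-type cells seeded the day before.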

[12] = qHTS assay to identify small molecule HDAC inhibitors - cell viability counter screen (AID 1259365)
Outline: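 Wild-type HCT-116 cells were seeded at 1,500 per well, incubated overnight at 37 C, then exposed to compounds in DMSO for 2hr. Viability was read by CellTiter-Glo luminescence after 30min at room temperature.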

[13] = qHTS assay to identify small molecule antagonists of the sonic hedgehog signaling (Shh) pathway - cell viability counter screen (AID 1259367); also: nearly all actives have a fitted effect of over 55% in size; also: potency is read from the fitted curve at half-maximal effect
Outline: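 Tox21 library chemicals were tested on a Gli1-Luc NIH/3T3 clone (2,000 cells/well) stimulated by conditioned medium; viability was quantified as fluorescence from CellTiter-Fluor reagent added at 23 hr.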

[14] = qHTS assay to identify small molecule agonists of the sonic hedgehog signaling (Shh) pathway (AID 1259368; calls by dose curve; also: series mostly up to about 92 µM; nearly all actives have a fitted effect of over 15% in size)
Outline: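 Luminescence was read after 30 min at room temperature with luciferase reagent. Before that, 3T3Gli1-Luc cells (NIH/3T3 clone, stable Gli1-Luc reporter; 2,000/well) were exposed to compounds for 24 hr at 37C, 5% CO2, compounds being added 4 hr post-plating.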

[15] = qHTS assay to identify small molecule antagonists of the sonic hedgehog signaling (Shh) pathway (AID 1259369; calls by dose curve; also: nearly all actives have a fitted effect of over 45% in size)
Outline: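 Antagonist mode: compound added to 3T3 Gli1-Luc cells followed by conditioned-medium stimulation, 24 h at 37 C, 5% CO2. Inhibition taken as loss of Gli1-driven luciferase luminescence.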

[16] = target: Estrogen receptor beta (Homo sapiens) (UniProt Q92731); experiment: qHTS assay to identify small molecule agonists of the estrogen receptor beta (ER-beta) signaling pathway (AID 1259377; active = well fitted activation curve with a large enough effect in the signal ratio in the repeat runs, not every such curve was filed as active; the % refers to the signal ratio)
Estrogen receptor beta (Homo sapiens), sequence (Q92731 whole entry, looked up): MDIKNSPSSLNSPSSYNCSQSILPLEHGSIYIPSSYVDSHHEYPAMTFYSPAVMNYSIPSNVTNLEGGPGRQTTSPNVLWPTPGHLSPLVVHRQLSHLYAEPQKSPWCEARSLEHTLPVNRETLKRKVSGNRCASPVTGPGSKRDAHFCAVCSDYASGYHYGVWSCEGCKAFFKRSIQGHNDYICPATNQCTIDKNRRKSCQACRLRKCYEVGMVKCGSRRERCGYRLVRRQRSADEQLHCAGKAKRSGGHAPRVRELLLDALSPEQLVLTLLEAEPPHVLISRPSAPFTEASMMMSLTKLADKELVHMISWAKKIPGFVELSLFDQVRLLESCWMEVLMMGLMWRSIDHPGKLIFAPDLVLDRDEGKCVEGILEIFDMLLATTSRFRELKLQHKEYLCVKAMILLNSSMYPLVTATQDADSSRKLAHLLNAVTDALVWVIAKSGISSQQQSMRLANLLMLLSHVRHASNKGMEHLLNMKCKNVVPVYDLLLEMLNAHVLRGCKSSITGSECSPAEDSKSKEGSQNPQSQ
Outline: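 ER-beta-UAS-bla HEK293T (GripTite) cells carrying a UAS-driven beta-lactamase reporter, in medium with 2% charcoal-stripped FBS, were exposed to compounds for 16 hr at 37C; LiveBLAzer B/G FRET substrate was then added and fluorescence read after 2 hours at room temperature.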

[17] = target: Estrogen receptor beta (Homo sapiens) (UniProt Q92731); experiment: qHTS assay to identify small molecule antagonists of the estrogen receptor beta (ER-beta) signaling pathway (AID 1259378; active = well fitted inhibition curve with a large enough effect in the signal ratio in the repeat runs, not every such curve was filed as active; the % refers to the signal ratio)
Outline: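 ER-beta-UAS-bla HEK293T cells in 2% charcoal-stripped FBS medium treated with compound plus 1nM final 17-beta-estradiol for 16 hr at 37C. Beta-lactamase reporter read by FRET substrate fluorescence after 2 hours at room temperature.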

[18] = qHTS assay to identify small molecule agonists of the sonic hedgehog signaling (Shh) pathway - cell viability counter screen (AID 1259366); also: nearly all actives have a fitted effect of over 50% in size
Outline: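 NIH/3T3-derived 3T3 Gli1-Luc cells (stable Gli1-responsive firefly luciferase reporter) were seeded, rested 4 hr at 37 C/5% CO2, then exposed to compounds in DMSO for 24 hr; viability was read by CellTiter-Fluor fluorescence in the same wells.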

[19] = qHTS assay to identify small molecule agonists of the androgen receptor (AR) signaling pathway in the presence of an antagonist - cell viability counter screen (AID 1259379);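 also: MDA-kb2 human breast cancer cells carrying an MMTV luciferase reporter; series mostly up to about 92 µM; nearly all actives have a fitted effect of over 25% in size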
Outline: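 Cytotoxicity counter-screen run in the same wells as the nilutamide-challenged (3.0 µM final) AR agonist assay in MDA-kb2 cells. Compounds tested at 15 concentrations for 16 h, 37 °C without CO2; CellTiter-Fluor fluorescence read.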

[20] = target: Androgen receptor (Homo sapiens) (UniProt P10275); experiment: qHTS assay to identify small molecule antagonists of the androgen receptor (AR) signaling pathway using the MDA cell line in the presence of 0.5 nM R1881 (AID 1259243); also: nearly all actives have a fitted effect of over 50% in size
Androgen receptor (Homo sapiens), sequence (P10275 whole entry, looked up): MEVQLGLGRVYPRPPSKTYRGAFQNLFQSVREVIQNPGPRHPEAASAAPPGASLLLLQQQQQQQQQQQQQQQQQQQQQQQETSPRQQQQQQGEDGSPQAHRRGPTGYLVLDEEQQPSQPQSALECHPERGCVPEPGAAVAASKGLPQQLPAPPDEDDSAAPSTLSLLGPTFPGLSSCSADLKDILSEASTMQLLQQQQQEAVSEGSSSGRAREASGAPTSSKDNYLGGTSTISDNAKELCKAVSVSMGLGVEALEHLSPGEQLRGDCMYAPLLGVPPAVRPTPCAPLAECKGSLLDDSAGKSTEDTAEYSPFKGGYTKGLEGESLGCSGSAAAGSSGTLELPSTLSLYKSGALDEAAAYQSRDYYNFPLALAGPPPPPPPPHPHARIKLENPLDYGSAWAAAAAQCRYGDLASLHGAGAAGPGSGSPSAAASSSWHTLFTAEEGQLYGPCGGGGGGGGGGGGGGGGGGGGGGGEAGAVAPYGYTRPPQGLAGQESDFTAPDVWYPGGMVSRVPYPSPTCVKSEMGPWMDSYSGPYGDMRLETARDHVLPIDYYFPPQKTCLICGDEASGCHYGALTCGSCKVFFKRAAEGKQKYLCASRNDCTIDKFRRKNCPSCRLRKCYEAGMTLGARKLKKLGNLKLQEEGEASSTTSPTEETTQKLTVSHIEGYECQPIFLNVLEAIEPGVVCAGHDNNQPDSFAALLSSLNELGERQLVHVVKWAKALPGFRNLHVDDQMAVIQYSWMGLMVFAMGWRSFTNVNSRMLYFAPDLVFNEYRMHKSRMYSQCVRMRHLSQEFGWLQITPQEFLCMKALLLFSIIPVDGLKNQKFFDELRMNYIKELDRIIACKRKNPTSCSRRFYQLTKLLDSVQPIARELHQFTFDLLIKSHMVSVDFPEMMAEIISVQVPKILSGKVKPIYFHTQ
Outline: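 Luminescent reporter readout (ONE-Glo, 30 min, room temperature) after 16 hr co-treatment of MDA-kb2 cells with test compounds and 0.5 nM R1881 final, at 37C without CO2. The MMTV-driven luciferase responds to both AR and GR.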

Measured: Potency

C#CCN(C)Cc1ccccc1
not listed: [18] | [19] | [20]
inactive: all other assays above

CCCCCCCCC/C=C/CC1CC(=O)OC1=O (stereo not drawn)
not listed: [9] | [10] | [16] | [17] | [19] | [20]
inactive: all other assays above

CCCCCCCC(=O)OC
not listed: [10] | [18] | [19] | [20]
inactive: all other assays above

CCCCC(CC)COC(=O)CCCCC(=O)OCC(CC)CCCC (stereo not drawn)
not listed: [10] | [19] | [20]
inactive: all other assays above

c1c[nH]cn1
not listed: [10] | [20]
inactive: all other assays above

CCCSc1ccc2nc(NC(=O)OC)[nH]c2c1
active: [11] 6.11 µM and 10.6 µM | [13] 2.17 µM
not listed: [9] | [15] | [16] | [17] | [18] | [19] | [20]
inactive: all other assays above

CC1CCC(C(C)C)C(O)C1 (stereo not drawn)
not listed: [9] | [10]
inactive: all other assays above

Cc1ccc(S(N)(=O)=O)cc1
not listed: [9] | [10] | [16] | [17] | [20]
inactive: all other assays above
